outcome, Potency and activity, negative = inhibition data for 24 compounds are collected here from PubChem BioAssay (NCATS).

Assay [1] concerns the target Endonuclease 4 (Escherichia coli (strain K12)) (UniProt P0A6C1). The assay is described as follows: Counterscreen for APE1 Inhibitors: qHTS Validation Assay for Inhibitors of Endonuclease IV (AID 1708). Note: % is set by controls: 0 for no effect and ±100 for the full control effect. The note with it: E. coli endonuclease IV, DNA cleavage fluorescence; series mostly up to 57.1 µM. In short, it runs like this:
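Concentration-response counterscreen run identically to the APE1 assay: 15 min room-temperature preincubation of 2 nM enzyme with compound, reaction started with 50 nM quenched abasic DNA, progress taken from kinetic fluorescence.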
In general terms: A counterscreen serves to expose hits that act by an unwanted route or on another target.

Assay [2] can be described thus: qHTS for differential inhibitors of proliferation of Plasmodium falciparum line 7G8 (AID 1815).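 Note: parasite growth measured after three days of incubation.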 Note: potency is the fitted concentration of half-maximal effect. The note with it: Plasmodium falciparum 7G8 proliferation inhibition; series mostly up to 28.7 µM. In general terms: qHTS replaces the single test concentration by a dilution series.
Assay [3] can be described thus: qHTS for differential inhibitors of proliferation of Plasmodium falciparum line D10 (AID 1877).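 Note: parasites grown with compound for 72 h before DNA staining.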 Note: potency is the fitted concentration of half-maximal effect. The note with it: series mostly up to 28.7 µM.
Assay [4] has as its target RecQ-like DNA helicase BLM (Homo sapiens) (UniProt P54132). The assay is described as follows: qHTS Validation Assay for Inhibitors of Bloom's syndrome helicase (BLM) (AID 2364).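 Note: plate controls were DMSO vehicle for no effect and enzyme-free control for full effect.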 The note with it: BLM helicase DNA unwinding, fluorescence, in vitro; series mostly up to 57.1 µM. In short, it runs like this:
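BLM 50 nM in 25 mM Tris-HCl pH 8.0, 5 mM NaCl, 2 mM MgCl2, 1 mM DTT, 0.01% Tween-20, 2.5 ug/ml poly(dI-dC); 15 min cpd preinc, RT. Start: 200 nM forked DNA + 2 mM ATP (final). TAMRA read, 2 reads 2 h apart.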

Assay [5] can be described thus: Validation screen for small molecules that induce DNA re-replication in SW480 colon adenocarcinoma cells (AID 504364). Note: 0% is about no effect. The note with it: DNA re-replication phenotype (high-content imaging); series mostly up to 46.1 µM. An outline of the steps: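 SW480 cells (250/well) exposed 48 h at 37 C, 5% CO2, then Hoechst-stained 40 min. Nuclear DNA content imaged by fluorescence scanning (405 nm excitation, 500-530 nm emission); re-replication scored as increased nuclei with elevated intensity.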

Assay [6] in a line: NCATS anti-infectives library activity on HEK293 viability as a counter-qHTS vs the C. elegans viability qHTS (AID 1745854).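 Note: HEK293 cells exposed to compounds for 24 hr before the viability read; % is set by controls: 0 for no effect and ±100 for the full control effect.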 The note with it: HEK293 viability counter-screen; series mostly up to 41.8 µM. An outline of the steps:
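HEK293 cells (1,500/well) exposed 24 hr at 37C to 1:5 titrations, up to 41.7 uM final; counter-screen to a C. elegans viability qHTS. Viability by CellTiter-Glo luminescence after 10 min at room temperature; digitonin as control.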

The target of assay [7] is Cytochrome P450 2C9 (Homo sapiens) (UniProt P11712). The assay can be described thus: qHTS Assay for Inhibitors and Substrates of Cytochrome P450 2C9 (AID 883). Note: nearly all actives have a fitted effect of over 60% in size. Note: potency is the fitted concentration of half-maximal effect. The settings on record: recombinant CYP2C9, luciferin-H luminescence, 60 min; series mostly up to 57.1 µM. In short, it runs like this:
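A luminogenic readout tracked human CYP2C9 (10nM) converting deoxyluciferin (100uM, at KM) in 25mM KPO4 during 60 min at 37C with regenerated NADPH. Values normalized to 57uM sulphaphenazole as complete inhibition.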

For assay [8], the target named is DNA dC->dU-editing enzyme APOBEC-3G (Homo sapiens) (UniProt Q9HC16). The assay can be described thus: qHTS for inhibitors of Vif-A3G interactions: Validation (AID 588379). Note: 0% is about no effect. The note with it: Vif-A3G protein interaction assay; series mostly up to 46.1 µM. An outline of the steps: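 HeLa cells stably expressing Vif and A3G-eYFP, 700 cells/well, incubated overnight at 37 deg C, then exposed to compound overnight at 37 deg C. Inhibition of Vif-mediated degradation read as increased yellow fluorescence (Ex 488/Em 500-530) by laser-scanning cytometry.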
Sequence of DNA dC->dU-editing enzyme APOBEC-3G (Homo sapiens) (Q9HC16 whole entry, looked up): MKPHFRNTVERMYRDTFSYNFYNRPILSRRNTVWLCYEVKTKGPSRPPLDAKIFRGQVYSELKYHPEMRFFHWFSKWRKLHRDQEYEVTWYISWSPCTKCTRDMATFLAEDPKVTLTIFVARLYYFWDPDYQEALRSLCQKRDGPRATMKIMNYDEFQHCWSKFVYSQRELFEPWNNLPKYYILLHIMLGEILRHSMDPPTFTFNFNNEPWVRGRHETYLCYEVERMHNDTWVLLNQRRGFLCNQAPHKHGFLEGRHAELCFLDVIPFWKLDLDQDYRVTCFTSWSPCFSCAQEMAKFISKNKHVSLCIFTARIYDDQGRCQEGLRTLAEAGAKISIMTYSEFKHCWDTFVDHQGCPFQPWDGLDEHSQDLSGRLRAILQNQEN

Assay [9] deals with Rap guanine nucleotide exchange factor 4 (Homo sapiens) (UniProt Q8WZA2). The assay can be described thus: Confirmatory qHTS for antagonist of cAMP-regulated guanine nucleotide exchange factor 4 (EPAC2) (AID 1645885). Note: potency is the fitted concentration of half-maximal effect; nearly all actives have a fitted effect of over 25% in size. The note with it: EPAC2 Rap1B-BODIPY-GDP exchange fluorescence, biochemical; series mostly up to 114 µM.
Sequence of Rap guanine nucleotide exchange factor 4 (Homo sapiens) (Q8WZA2 whole entry, looked up): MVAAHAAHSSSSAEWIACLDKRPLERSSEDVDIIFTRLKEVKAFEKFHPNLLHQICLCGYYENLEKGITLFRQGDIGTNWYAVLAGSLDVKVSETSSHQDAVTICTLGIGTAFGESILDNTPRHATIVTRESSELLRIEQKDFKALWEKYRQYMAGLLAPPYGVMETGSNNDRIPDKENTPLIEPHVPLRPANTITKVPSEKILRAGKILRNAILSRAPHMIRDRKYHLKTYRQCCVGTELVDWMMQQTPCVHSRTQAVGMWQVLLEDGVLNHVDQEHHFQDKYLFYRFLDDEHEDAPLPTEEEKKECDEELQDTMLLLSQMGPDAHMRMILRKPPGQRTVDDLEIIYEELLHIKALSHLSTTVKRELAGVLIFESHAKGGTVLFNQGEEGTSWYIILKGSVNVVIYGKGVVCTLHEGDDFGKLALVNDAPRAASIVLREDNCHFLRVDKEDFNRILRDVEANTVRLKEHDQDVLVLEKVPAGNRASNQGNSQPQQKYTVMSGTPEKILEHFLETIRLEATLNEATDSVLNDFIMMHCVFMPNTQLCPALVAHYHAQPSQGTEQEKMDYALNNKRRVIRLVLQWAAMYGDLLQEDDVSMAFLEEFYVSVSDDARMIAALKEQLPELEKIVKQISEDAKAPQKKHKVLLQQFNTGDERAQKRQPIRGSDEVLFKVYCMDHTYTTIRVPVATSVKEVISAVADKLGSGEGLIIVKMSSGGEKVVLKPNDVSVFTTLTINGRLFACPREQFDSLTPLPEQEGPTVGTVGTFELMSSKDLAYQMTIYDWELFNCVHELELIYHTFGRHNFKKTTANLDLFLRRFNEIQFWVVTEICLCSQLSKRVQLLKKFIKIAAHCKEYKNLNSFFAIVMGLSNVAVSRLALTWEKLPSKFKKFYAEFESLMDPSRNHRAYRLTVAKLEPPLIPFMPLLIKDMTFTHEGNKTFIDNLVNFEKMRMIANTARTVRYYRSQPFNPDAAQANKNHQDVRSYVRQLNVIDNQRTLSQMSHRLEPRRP
Assay [10] in a line: Quantitative high throughput screen for delayed death inhibitors of the malarial parasite plastid, 48 hour incubation (AID 488752). Note: nearly all actives have a fitted effect of over 65% in size. Note: potency is the fitted concentration of half-maximal effect. The note with it: Plasmodium falciparum growth; series mostly up to 28.7 µM. An outline of the steps:
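Erythrocytes infected with firefly luciferase-expressing P. falciparum (2% hematocrit, 0.1% parasitemia) cultured with compound for 48 h at 37 C, 5% CO2, in RPMI 1640/0.5% Albumax. Growth inhibition read as loss of luminescence.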

A short description of assay [11]: qHTS Assay for Modulators of Human Peripheral Myelin Protein 22 (PMP22) Expression/Activity (AID 1967; active = well fitted curve in the direction sought with a large enough effect in the signal ratio; the % refers to the signal ratio;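 note: 0% = untreated cells and 100% end not stated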). The note with it: Cell-based PMP22 reporter, dual-color luciferase ratio, 0% = compound-free control cells, mouse Pmp22 promoter in mouse Schwann cells; series mostly up to 115 µM. In short, it runs like this:
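Engineered MSC80 cells, Pmp22-promoter green and EF-alpha red luciferase reporters; 24h compound treatment at 37 °C. Concentration-response fits on green, red and ratio signals, each overlap-corrected, with %Activity normalized to untreated wells.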

The target in assay [12] is ATP-dependent 6-phosphofructokinase (Trypanosoma brucei brucei) (UniProt O15648). The assay is described as follows: qHTS Assay to Find Inhibitors of T. brucei phosphofructokinase: hit validation (AID 492961).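 Note: luminescence reports ADP formed as PFK phosphorylates fructose-6-phosphate with ATP; % is set by controls: 0 for no effect and ±100 for the full control effect.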 The note with it: T. brucei PFK, ADP-Glo luminescence; series mostly up to 24.3 µM. An outline of the steps:
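Percent activity derived from corrected luminescence, normalized between 0x and 1x enzyme controls, then fitted to concentration-response curves. Conditions: 1.25 nM PFK, 0.1 mM ATP, 0.5 mM F6P, 45 min RT.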

Assay [13] in a line: qHTS profiling for inhibitors of Plasmodium falciparum proliferation (AID 504749).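 For activity, negative = inhibition: 0% = DMSO vehicle and full inhibition = artemisinin control.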 For all read-outs here: nearly all actives have a fitted effect of over 60% in size. Note: potency is the fitted concentration of half-maximal effect. The settings on record: P. falciparum in erythrocytes, SYBR Green DNA, 72 h; for activity, negative = inhibition: at 12.8 µM (top of the series). In short, it runs like this: (§1)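 Parasite proliferation within erythrocytes, 72 h exposure. Endpoint: SYBR Green I fluorescence after overnight lysis at room temperature. Controls: 0.29 uM artemisinin, DMSO.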

Another assay concerns 3D7. The description is as above. The note with it: P. falciparum in erythrocytes, SYBR Green DNA, 72 h; series mostly up to 12.8 µM. In short, it runs like this: as §1
Another assay concerns CP191. The description is as above. The note with it: P. falciparum in erythrocytes, SYBR Green DNA, 72 h; series mostly up to 12.8 µM. In short, it runs like this: as §1
Another assay deals with CP201. The assay is described as above. The note with it: P. falciparum in erythrocytes, SYBR Green DNA, 72 h; series mostly up to 12.8 µM. In short, it runs like this:
as §1

A further assay deals with CP286. The assay is described as above. The note with it: P. falciparum in erythrocytes, SYBR Green DNA, 72 h; series mostly up to 12.8 µM. An outline of the steps: as §1
The next assay relates to DFO2036. The assay is described as above. The note with it: P. falciparum in erythrocytes, SYBR Green DNA, 72 h; series mostly up to 12.8 µM. In short, it runs like this: as §1
The subject of the next assay is HB3. The description is as above. The settings on record: P. falciparum in erythrocytes, SYBR Green DNA, 72 h; series mostly up to 12.8 µM. An outline of the steps: as §1
The next assay relates to PC49. The description is as above. The note with it: P. falciparum in erythrocytes, SYBR Green DNA, 72 h; series mostly up to 12.8 µM. An outline of the steps:
as §1

Molecules are shown by their SMILES. Several values for one entry are separate records, joined by “and”; a condition that tells them apart may be missing. Identical values can stand only once. Unmarked numbers belong to inactive results. Results filed as inconclusive are left out. Activity calls are given as the source filed them. Unless noted, calls come from the whole dose curve; as a rule, active = well fitted curve in the direction sought with a large enough effect; inconclusive = small, poorly fitted or top-dose-only effect, or another doubt; inactive = no such curve, though single readings can be large; an effect the other way counts as inactive or inconclusive.

Sequence of Cytochrome P450 2C9 (Homo sapiens) (P11712 whole entry, looked up): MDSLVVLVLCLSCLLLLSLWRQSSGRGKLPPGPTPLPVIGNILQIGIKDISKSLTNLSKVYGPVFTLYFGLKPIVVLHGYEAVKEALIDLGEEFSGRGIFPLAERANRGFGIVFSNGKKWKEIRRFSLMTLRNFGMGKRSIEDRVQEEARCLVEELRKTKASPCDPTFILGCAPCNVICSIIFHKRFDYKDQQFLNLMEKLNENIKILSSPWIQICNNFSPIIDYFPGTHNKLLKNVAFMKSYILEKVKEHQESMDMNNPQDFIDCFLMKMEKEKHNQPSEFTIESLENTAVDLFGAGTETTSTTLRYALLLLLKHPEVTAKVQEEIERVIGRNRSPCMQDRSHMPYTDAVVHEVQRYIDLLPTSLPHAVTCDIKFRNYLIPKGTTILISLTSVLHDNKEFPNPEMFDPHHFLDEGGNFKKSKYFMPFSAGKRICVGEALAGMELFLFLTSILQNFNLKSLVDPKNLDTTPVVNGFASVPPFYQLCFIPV
Sequence of RecQ-like DNA helicase BLM (Homo sapiens) (P54132 whole entry, looked up): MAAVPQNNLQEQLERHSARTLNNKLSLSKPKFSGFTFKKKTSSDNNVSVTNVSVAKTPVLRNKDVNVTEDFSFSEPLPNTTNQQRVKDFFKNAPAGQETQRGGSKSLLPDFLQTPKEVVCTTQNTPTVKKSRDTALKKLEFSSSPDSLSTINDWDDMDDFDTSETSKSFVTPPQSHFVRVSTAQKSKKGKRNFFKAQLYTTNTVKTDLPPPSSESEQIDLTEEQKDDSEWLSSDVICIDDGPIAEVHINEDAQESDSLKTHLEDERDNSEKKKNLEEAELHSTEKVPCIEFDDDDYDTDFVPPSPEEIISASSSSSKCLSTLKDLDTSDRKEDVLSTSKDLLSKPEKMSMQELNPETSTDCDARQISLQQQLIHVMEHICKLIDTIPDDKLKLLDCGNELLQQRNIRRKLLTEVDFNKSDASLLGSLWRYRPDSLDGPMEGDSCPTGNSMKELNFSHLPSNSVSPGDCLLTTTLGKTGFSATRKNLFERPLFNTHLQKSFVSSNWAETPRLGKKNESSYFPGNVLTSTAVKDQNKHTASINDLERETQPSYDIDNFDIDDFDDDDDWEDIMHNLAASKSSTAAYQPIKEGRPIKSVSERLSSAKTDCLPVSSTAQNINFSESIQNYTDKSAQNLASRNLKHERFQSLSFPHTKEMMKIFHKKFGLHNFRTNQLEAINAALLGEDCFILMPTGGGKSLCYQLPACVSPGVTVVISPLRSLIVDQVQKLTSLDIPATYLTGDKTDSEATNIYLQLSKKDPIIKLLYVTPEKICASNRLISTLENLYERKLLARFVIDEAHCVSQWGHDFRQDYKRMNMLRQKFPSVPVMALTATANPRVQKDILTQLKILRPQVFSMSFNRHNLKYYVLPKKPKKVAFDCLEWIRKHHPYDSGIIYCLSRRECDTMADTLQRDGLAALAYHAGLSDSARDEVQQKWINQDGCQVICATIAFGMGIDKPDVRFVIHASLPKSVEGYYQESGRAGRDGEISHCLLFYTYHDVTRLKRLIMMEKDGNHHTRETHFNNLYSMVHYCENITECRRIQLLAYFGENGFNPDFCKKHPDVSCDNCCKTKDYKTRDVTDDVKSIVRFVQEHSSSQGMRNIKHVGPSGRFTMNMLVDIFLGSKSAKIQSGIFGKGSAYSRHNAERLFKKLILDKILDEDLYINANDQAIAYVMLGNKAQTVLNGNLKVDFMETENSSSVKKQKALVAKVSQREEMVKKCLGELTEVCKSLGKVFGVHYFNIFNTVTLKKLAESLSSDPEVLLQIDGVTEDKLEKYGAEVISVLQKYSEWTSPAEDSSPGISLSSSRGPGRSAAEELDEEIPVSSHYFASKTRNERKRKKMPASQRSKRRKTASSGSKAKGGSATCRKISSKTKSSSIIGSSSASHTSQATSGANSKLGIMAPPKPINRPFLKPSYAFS
Sequence of ATP-dependent 6-phosphofructokinase (Trypanosoma brucei brucei) (O15648 whole entry, looked up): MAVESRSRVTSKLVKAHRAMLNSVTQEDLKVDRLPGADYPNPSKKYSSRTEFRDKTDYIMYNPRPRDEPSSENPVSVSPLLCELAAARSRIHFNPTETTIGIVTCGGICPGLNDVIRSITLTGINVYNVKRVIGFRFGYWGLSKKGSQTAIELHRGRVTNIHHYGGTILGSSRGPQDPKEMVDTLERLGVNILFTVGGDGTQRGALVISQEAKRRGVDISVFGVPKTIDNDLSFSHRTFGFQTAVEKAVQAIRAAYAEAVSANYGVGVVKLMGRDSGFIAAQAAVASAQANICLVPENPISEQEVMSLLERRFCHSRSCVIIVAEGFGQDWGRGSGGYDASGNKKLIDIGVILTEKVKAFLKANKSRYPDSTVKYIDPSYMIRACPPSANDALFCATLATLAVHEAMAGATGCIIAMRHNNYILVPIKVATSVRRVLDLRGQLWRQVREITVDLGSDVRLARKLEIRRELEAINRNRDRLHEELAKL

Consider `CN1CCc2c(cc(O)c(O)c2Cl)C(c2cccc(Cl)c2)C1` (configuration not stated), for which the compound was called inactive in [1], in assay [4] and in assay [5]. For the same compound, the Potency was 5.01 µM (active) in assay [2] and 10 µM (active) in assay [3].

With `CC(C)=CCC/C(C)=C/CC/C(C)=C/CC/C(C)=C/CC/C(C)=C/CC/C(C)=C/CC/C(C)=C/CC/C(C)=C/CC/C(C)=C/CO`, the compound was called inactive in assay [6].

In the case of `COc1cc2c3cc1Oc1c(OC)c(OC)cc4c1[C@@H](Cc1ccc(O)c(c1)Oc1ccc(cc1)C[C@@H]3N(C)CC2)N(C)CC4`, the Potency result in assay [7] is “inactive”. In addition, the call in assay [8] and in assay [6] was inactive.

Turning to `C=C[C@](C)(O)CCC1C(=C)CC(OC(C)=O)C2C(C)(C)CCCC12C` (some centres not stated), the Potency in assay [9] is 11.1 µM (active).

For the compound `COc1cc(C)c(C(=O)Oc2cc(C)c(C(=O)O)c(O)c2C)c(OC)c1C`, in assay [9], the Potency was 49.4 µM (active).

`CC(=O)OC1c2c(ccc3ccc(=O)oc23)OC(C)(C)C1OC(=O)CC(C)C` (configuration not stated): the Potency in [9] is 44.1 µM (active).

On to `COC(=O)c1c(C)c2c(c(C)c1O)OC(=O)c1c(C)c(Cl)c(O)c(Cl)c1O2`, for which the Potency in [9] is 2.48 µM (active) and 2.21 µM (active).

Take `COc1ccc2c(c1OC)C(=O)OC2C1c2c(cc3c(c2OC)OCO3)CCN1C` (configuration not stated): the compound was classed as inactive in assay [1].

As to `Nc1ncnc2c1nc(Br)n2C1O[C@H]2COP(=O)(O)O[C@@H]2C1O` (some centres not stated), the compound was called inactive in [1], in assay [4] and in assay [5]. For the same compound, the Potency result in assay [10] was “inactive”.

In the case of `NC(=NCc1ccc(Cl)c(Cl)c1)NC(=O)c1nc(Cl)c(N)nc1N`, the results for the Potency in assay [2], in assay [3] and in assay [10] were 0.562 µM (active), 0.398 µM (active) and 370 nM (active), respectively. Also, in [4], the compound was classed as inactive.

As to `CN(C)CCCO[C@H]1C([C@H](O)CO)O[C@@H]2OC(C)(C)O[C@@H]21` (some centres not stated), the compound was called inactive in [1], in assay [11], in assay [4] and in assay [5]. Also, the Potency result in [2], in assay [3] and in [10] was “inactive” in each case.

For `CNC(=O)[C@H]1O[C@@H](n2cnc3c(N)ncnc32)[C@H](O)[C@H]1O`, the call in [1], in [11] and in assay [5] was inactive. In addition, the Potency entry in [2], in assay [3] and in [10] was “inactive” each time.

With `Cc1cc(/C=C\c2ccc3cc(N(C)C)ccc3[n+]2C)c(C)n1-c1ccccc1`, the call in [12] was inactive. Moreover, the Potency in [13] (parasite line A) is 1.58 µM (active); in [13] (parasite line B), 1.58 µM (active); with 3D7, 891 nM (active); with CP191 it was 1.41 µM (active); in the assay with CP201, 3.22 µM (active); with CP286 it was 355 nM (active). In addition, the results for the Potency in the assay on DFO2036, in the assay with HB3 and in the assay on PC49 were 1.78 µM (active), 2.82 µM (active) and 3.16 µM (active), respectively.

As for `COc1ccc(-c2cc(=O)c3c(OC)c(OC)c(OC)c(OC)c3o2)cc1OC`, the call in assay [6] was inactive.

As to `Nc1ncnc2c1ncn2[C@@H]1O[C@H](COP(=O)(O)OP(=O)(O)OP(=O)(O)OP(=O)(O)OC[C@@H]2O[C@H](n3cnc4c(N)ncnc43)[C@@H](O)[C@@H]2O)[C@H](O)[C@H]1O`, the outcome in assay [11], in [4] and in [5] was inactive. For the same compound, the Potency entry in [10] was “inactive”.

Take `CC#C[C@]1(O)CC[C@H]2C3CCC4=CC(=O)CCC4=C3[C@@H](c3ccc(N(C)C)cc3)C[C@@]21C` (some centres not stated): the figures for the Potency in [2] and in assay [3] were 3.98 µM (active) and 10 µM (active), respectively.

On to `O=C1C=CC2=C3c4cc(O)c(O)cc4CC3(O)COC2=C1O` (configuration not stated), for which the outcome in [8] was inactive.

Turning to `CCC(=O)OC1CCC2C3CCc4cc(O)ccc4C3CC[C@]12C` (some centres not stated), the Potency in assay [9] is 49.4 µM (active).

As for `COc1ccccc1-c1ccc2ncnc(NCc3ccccc3)c2c1`, the Potency in assay [7] was 501 nM (active).

For `COc1ccccc1CNc1ncnc2ccc(-c3ccccc3OC)cc12`, in [7], the Potency is 794 nM (active).

Turning to `COc1cccc(Cn2c(=O)c(-c3cc(F)cc(F)c3)nc3cnc(N4CCNCC4)nc32)c1`, the Potency in assay [7] is 7940 nM (active).

For the compound `CN(C)CC/C=C1\c2ccccc2CSc2ccccc21`, in assay [12], the call was inactive. The values for the activity, negative = inhibition in [13] (parasite line A) and in assay [13] (parasite line B) were 4.44% and 2.26%, respectively. In addition, the Potency result with 3D7, in the assay with CP191, in the assay with CP201, in the assay with CP286, with DFO2036 and with HB3 was “inactive” each time. Further, in the assay with PC49, the Potency result was “inactive”.

On to `CC1=CC(=O)CC(C)(C)C1(O)/C=C/C(C)=C\C(=O)O` (configuration not stated), for which the result in [8] was inactive.

Take `CC(C)N1CCN(c2ccc(OC[C@@H]3CO[C@@](Cn4cncn4)(c4ccc(Cl)cc4Cl)O3)cc2)CC1`: in [12], the compound was classed as inactive. Moreover, the activity, negative = inhibition in assay [13] (parasite line A) was 5.81%. Moreover, the Potency result in the assay on 3D7, in the assay on CP191, in the assay with CP201, in the assay with CP286, in the assay with DFO2036 and with HB3 was “inactive” throughout. Further, the Potency result in the assay with PC49 was “inactive”.
